# Sampled rows, rich in hits. Any-hit rate of the full collection: about 7.4%.
# ELG1 genotoxic = qHTS screen for small molecules that induce genotoxicity in human embryonic kidney (HEK293T) cells expressing luciferase-tagged ELG1; HEK293T ELG1-luciferase reporter, luminescence, 16 h; Potency, µM (highest dose often 46 µM), usual class: activators; hit rate 1.3% among 330,000; AID 504466, 2011; further: nearly all actives have a fitted effect of over 60% in size
#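 Luminescence read-out: rising ELG1-luciferase signal, reflecting elevated ELG1 protein under genetic stress, flags genotoxic compounds. Cells were treated for 16 hr at 37 °C before ONE-Glo detection.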
# NPC1 promoter act = qHTS Assay for NPC1 Promoter Activators; Potency, µM (doses to about 9.22 µM), usual class: activators; AID 485313, 2010; hit rate 2.4% among 320,000; Huh7 NPC1 promoter luciferase reporter, 24 h; further: nearly all actives have a fitted effect of over 60% in size
#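 Huh7 reporter cells (NPC1 promoter driving luciferase) are dosed with compound for 24 h at 37 °C, 5% CO2; luciferase detection reagent is then added and luminescence measured after 10 min at ambient temperature.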
# SMN2 splice enh = qHTS Assay for Enhancers of SMN2 Splice Variant Expression; HEK293 SMN2-luciferase splicing reporter, luminescence, 30-36 h; Potency, µM (series often up to 46.1 µM), actives largely listed as activators; hit rate 2.8% among 210,000; further: nearly all actives have a fitted effect of over 55% in size
#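 qHTS luciferase splicing reporter: luminescence rises when SMN2 exon 7 is included in transfected HEK293 cells. Compound exposure lasted 30-36 h at 37C, with 4.5 mM final sodium butyrate as control, followed by a ONE-Glo read.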
# FLuc modulator = qHTS profiling assay for firefly luciferase inhibitor/activator using purifed enzyme and Km concentrations of substrates (counterscreen for miR-21 project); Luciferin 4-monooxygenase (Photinus pyralis), P08659; AID 588342, 2011; purified FLuc, Km substrates, luminescence inhibition; hit rate 6.9% among 360,000; Potency, µM (doses to about 57.5 µM), hits mostly inhibitors; further: nearly all actives have a fitted effect of over 55% in size
# Target sequence (P08659 whole entry, looked up): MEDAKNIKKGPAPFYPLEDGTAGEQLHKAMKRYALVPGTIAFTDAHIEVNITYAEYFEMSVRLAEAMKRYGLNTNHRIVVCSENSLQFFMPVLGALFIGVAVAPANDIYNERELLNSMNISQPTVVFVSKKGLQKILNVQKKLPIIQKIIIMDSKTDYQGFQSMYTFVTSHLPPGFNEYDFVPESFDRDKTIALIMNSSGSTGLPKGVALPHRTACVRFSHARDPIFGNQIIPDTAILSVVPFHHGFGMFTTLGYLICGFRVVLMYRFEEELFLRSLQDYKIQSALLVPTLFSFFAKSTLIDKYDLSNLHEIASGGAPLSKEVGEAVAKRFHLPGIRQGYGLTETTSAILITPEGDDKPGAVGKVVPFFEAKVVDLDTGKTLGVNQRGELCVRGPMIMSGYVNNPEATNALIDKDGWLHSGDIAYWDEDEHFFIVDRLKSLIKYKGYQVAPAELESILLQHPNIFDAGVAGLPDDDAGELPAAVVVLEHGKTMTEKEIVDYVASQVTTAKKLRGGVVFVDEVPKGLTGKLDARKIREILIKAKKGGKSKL
#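 Purified P. pyralis luciferase (10nM final) with 10uM D-luciferin and 10uM ATP (Km levels) in 50mM Tris acetate pH 7.5, 10mM Mg acetate, 0.01% Tween-20, 0.05% BSA; qHTS 6-point titration, ~60 µM downward; luminescence read.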
# Rab9 prom act = qHTS Assay for Rab9 Promoter Activators. Huh7 Rab9 promoter-luciferase reporter, luminescence, 24 h. Potency, µM (top dose mostly 9.22 µM), hits mostly activators. hit rate 2.8% among 320,000; further: nearly all actives have a fitted effect of over 60% in size
#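 Huh7 cells stably carrying Rab9 promoter–luciferase reporter, plated 1500 cells/well, compound added after 2 h and incubated 24 h at 37 °C; luciferase luminescence then read after 10 min with detection reagent.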
# KinaseGlo FLuc = Counterscreen for Luciferase (Kinase-Glo TM) Inhibition | hit rate 0.28% among 200,000 | Luciferin 4-monooxygenase (Photuris pensylvanica), Q27757 | Potency, µM (top dose mostly 38.3 µM), hits mostly inhibitors | Kinase-Glo luciferase, ATP luminescence, 8 min; further: nearly all actives have a fitted effect of over 60% in size
#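 Light output from Kinase-Glo luciferase with luciferin and 10 uM ATP in 50 mM imidazole pH 7.2, KCl, MgCl2, Tween 20, BSA; compound pin-delivered, 8-min ambient incubation, then luminescence read.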
# Hits are given with their value; - = inactive; ? = inconclusive; . = no result given; [ ] = dose if it differs, or a comment. The call rests on the fitted dose curve; in most records, active means well fitted curve in the direction sought with a large enough effect; inconclusive means small, poorly fitted or top-dose-only effect, or another doubt; inactive means no such curve, though single readings can be large; an effect the other way counts as inactive or inconclusive.
SMILES,ELG1 genotoxic,NPC1 promoter act,SMN2 splice enh,FLuc modulator,Rab9 prom act,KinaseGlo FLuc
CC(=O)c1c(C)[nH]c(C(=O)Nc2cccc(S(=O)(=O)N3CCCC3)c2)c1C,16.4µM,.,.,.,.,.
Cn1c(N)c(C(=O)COC(=O)c2ccc3c(c2)C(=O)N(c2ccc(Cl)cc2)C3=O)c(=O)n(C)c1=O,-,-,-,-,-,-
N#Cc1ccccc1COC(=O)c1ccc2c(c1)OCCO2,-,-,.,13µM,-,.
N#Cc1c(NC(=O)CSC2=NCCS2)sc2c1CCCC2,-,-,-,-,-,-
CCc1c(C)nc(SCC(=O)N2CCCCC2C)[nH]c1=O (stereo not drawn),?,-,.,-,-,.
O=C(O)CC(C(=O)O)N1C(=O)/C(=C/c2ccc(-c3nc4ccccc4s3)o2)SC1=S (stereo not drawn),-,-,-,19µM,-,-
O=C(Nc1ccc(F)cc1)Nc1ccc2c(c1)CCC2,?,2.51µM,.,?,2.24µM,.
N#CCCN(C(=O)COC(=O)CCc1c[nH]c2ccccc12)c1ccc(F)cc1,-,-,.,-,-,.
O=C(CCC(=O)N1CCOc2ccccc21)Nc1ccccc1Br,-,-,.,-,-,.
CCCC(=O)Nc1ccc(-c2csc(NNC(C)=O)n2)cc1,-,-,.,-,-,.
N[C@@H](Cc1ccnnc1)C(=O)O,.,.,-[9.22 µM],.,.,-[7.66 µM]
COC(=O)c1sc(-c2ccccc2)cc1NC(=O)C1CC1,-,-,-,?,-,-
Cc1cnc(NC(=O)c2sc3ccccc3c2Cl)s1,0.65µM,?,1µM,0.3µM,?,-
N/C(=N\OC(=O)Cc1ccccc1)c1ccccc1Cl,-,-,-,?,-,-
CCn1cnc2cc(NC(=O)c3cccs3)ccc21,?,3.55µM,12.6µM,15.1µM,2.24µM,-
COc1ccccc1CCN1CCCC(CN(C)C(=O)CCC(N)=O)C1 (stereo not drawn),-,-,.,-,-,.
O=S(=O)(c1ccc(F)c(F)c1)N1CCN(CCc2ccccc2)CC1,-,-,.,-,-,.
Cc1cccc(N2CCN(C(=O)Cn3ncc4c3-c3cc(C)ccc3OC4)CC2C)c1 (stereo not drawn),.,.,-,-,.,.
O=C(Nc1cccc(-c2cn3ccsc3n2)c1)c1ccccc1,-,-,-,11µM,-,-
CC(=O)c1ccccc1OCC(=O)Nc1cccc(S(=O)(=O)N2CCCC2)c1,-,-,.,16.9µM,-,.
CN(C)CCN(Cc1ccccc1)S(=O)(=O)c1ccc2[nH]c(=O)ccc2c1,.,.,.,-,.,.
C=CCn1c(-c2cc3cccc(OC)c3o2)n[nH]c1=S,-,-,-,?,-,-
Cc1ccc(NC(=O)CSc2nnc(-c3cccs3)o2)cc1S(=O)(=O)N(C)C,?,?,?,-,3.5µM,-
O=C(Nc1nsc(-c2ccccc2)n1)c1cccs1,0.58µM,1.6µM,3.2µM,4.3µM,1.1µM,?
COc1ccc(N(C)S(=O)(=O)c2cccc(C(=O)Nc3nc(C)c(C(C)=O)s3)c2)cc1,-,-,.,-,-,.
SMILES,ELG1 genotoxic,NPC1 promoter act,SMN2 splice enh,FLuc modulator,Rab9 prom act,KinaseGlo FLuc
CCCCC(=O)Nc1ccc2oc(-c3ccncc3)nc2c1,-,-,-,-,-,-
C/C=N/NC(=O)c1cc(Br)ccc1O,-,-,-,-,-,-
CCOc1ccccc1N(C)C(=O)NCc1noc2ccccc12,.,.,.,-,.,.
COc1ccc(NC(=O)Nc2ccc(Br)cn2)cc1OC,-,-,-,?,-,-
CC(=O)c1cccc(NC(=O)CC2S/C(=N/N=C/c3ccccc3)NC2=O)c1 (stereo not drawn),-,-,-,-,-,-
CC(/C=C/c1ccc(OCc2ccccc2)cc1)=N\O,15µM,2.8µM,11µM,2.4µM,2.8µM,-
CCN(CC)c1ccc(C(=O)OCC(=O)Nc2ccc3[nH]c(=O)[nH]c3c2)cc1,-,-,-,19µM,-,-
O=C(Nc1ccc2c(c1)CCC2)c1ccc(F)cc1,1.64µM,0.708µM,2.24µM,1.07µM,0.447µM,-
CC(=O)c1cccc(NC(=O)C(C)OC(=O)CCN=C2NS(=O)(=O)c3ccccc32)c1 (stereo not drawn),-,-,.,-,-,.
CCCN1C=CC(=C/C=C(\C#N)C(=O)OCC)C=C1,?,3.98µM,14.1µM,6.01µM,3.98µM,-
O=C(/C=C/c1ccncc1)c1ccc2c(c1)OCCO2,-,-,.,12µM,-,-
O=C(/C=C/Sc1ccc(C(F)(F)F)cn1)c1ccccc1,-,-,.,0.54µM,-,.
COc1ccc(NC(=O)c2sc3nc(C)cc(C)c3c2N)cc1,?,1.58µM,.,3.79µM,1.26µM,.
COc1cccc(/C=N/NC(=O)c2cc(-c3cccn3C)n[nH]2)c1O,-,-,-,26.9µM,-,-
CC(C)(C)Cc1nc(-c2ccc(Cl)cc2)no1,-,-,-,15.1µM,-,-
Cc1cccc(Cn2cnc3c(sc4nc(C)cc(C)c43)c2=O)c1,-,-,.,-,-,.

# Screening results as filed in PubChem.
